High-throughput results: PubChem BioAssay, National Center for Advancing Translational Sciences (NCATS)
This is a sample that favours compounds with a hit; in the whole collection about 11% have one here.
HTT cytoprotect = cytoprotection in Huntington HTT-Q103 PC12 cell model. PC12 HTT-Q103 induced, cytoprotection, ATP luminescence, 40 h. Potency, µM (titrated, usually from 56.4 µM), without a hit: cytoprotection (ATP increase), actives largely listed as activators. 230,000 tested, 0.14% active. AID 1471; note: potency is the fitted concentration of half-maximal effect; % of control where 0% means no effect; nearly all actives have a fitted effect of over 45% in size
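Rat PC12, Q103 Htt exon1-GFP fusion, ecdysone promoter; tebufenozide inducer 100 nM final; compound titration; qHTS, 1500 cells/well; ATPlite luminescent read.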
RGS12 GoLoco inh = RGS12 GoLoco-Gai1 interaction inhibition; P63096; Gai1:RGS12 GoLoco peptide FP, rhodamine, 10 min; Potency, µM (titrated, usually from 61.6 µM), inactives show at the top dose activity, negative = inhibition, most hits filed as inhibitors; 230,000 tested, 0.44% active; AID 880; active = well fitted inhibition curve with a large enough effect, not every such curve was filed as active; inactive = no such curve, though single readings can be large or run the other way; note: potency is the fitted concentration of half-maximal effect; % is set by controls: 0 for no effect and ±100 for the full control effect; nearly all actives have a fitted effect of over 30% in size
HTT aggregate = reduces HttQ103-GFP aggregates in PC12 cells. PC12 HttQ103-GFP aggregates, Acumen cytometry, 40 h. Potency, µM (titrated, usually from 46.1 µM), inactives show at the top dose activity change, negative = inhibition, hits mostly inhibitors. 220,000 tested, 1.1% active. AID 1688; note: potency is the fitted concentration of half-maximal effect; % is set by controls: 0 for no effect and ±100 for the full control effect; nearly all actives have a fitted effect of over 60% in size
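Multiplexed with ATP-based cell death, this channel scores GFP aggregates in PC12 cells expressing inducible HTTex1-Q103-GFP. Induction used 100 nM tebufenozide; compounds were tested in concentration series.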
ALDH1A1 inh = blocks purified human ALDH1A1 activity | P00352 | Purified ALDH1A1, NADH fluorescence, propionaldehyde substrate | Potency, µM (highest dose often 75.3 µM), for the others: top-dose activity, negative = inhibition, most hits filed as inhibitors | 220,000 tested, 7.3% active; active = well fitted inhibition curve with a large enough effect, not every such curve was filed as active; inconclusive = small, poorly fitted or top-dose-only effect, or another doubt; inactive = no such curve, though single readings can be large or run the other way;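 note: potency is the fitted concentration of half-maximal effect; plate controls were no enzyme wells and a reference inhibitor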
Target sequence (P00352 whole entry, looked up): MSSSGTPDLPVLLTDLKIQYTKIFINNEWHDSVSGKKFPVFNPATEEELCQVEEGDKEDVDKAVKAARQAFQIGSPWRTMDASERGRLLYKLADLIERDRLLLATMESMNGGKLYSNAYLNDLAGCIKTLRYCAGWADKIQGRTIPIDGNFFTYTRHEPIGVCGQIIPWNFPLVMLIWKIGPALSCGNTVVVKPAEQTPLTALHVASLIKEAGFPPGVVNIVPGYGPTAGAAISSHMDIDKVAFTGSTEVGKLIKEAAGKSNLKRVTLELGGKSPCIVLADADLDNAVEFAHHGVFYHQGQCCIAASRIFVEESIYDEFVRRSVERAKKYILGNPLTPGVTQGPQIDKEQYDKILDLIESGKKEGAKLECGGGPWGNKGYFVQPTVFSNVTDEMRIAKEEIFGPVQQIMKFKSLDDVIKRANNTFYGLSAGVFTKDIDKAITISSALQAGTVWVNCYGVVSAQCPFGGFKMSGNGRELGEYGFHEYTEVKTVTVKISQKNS
HPGD inh = blocks human HPGD enzyme activity. P15428. purified HPGD, NADH fluorescence kinetic, PGE2 substrate. Potency, µM, for the others: at the top dose activity change, negative = inhibition, hits mostly inhibitors. 150,000 tested, 4.3% active. AID 894; active = well fitted inhibition curve with a large enough effect, not every such curve was filed as active; inconclusive = small, poorly fitted or top-dose-only effect, or another doubt; inactive = no such curve, though single readings can be large or run the other way; note: potency is the fitted concentration of half-maximal effect; % is set by controls: 0 for no effect and ±100 for the full control effect
Target sequence (P15428 whole entry, looked up): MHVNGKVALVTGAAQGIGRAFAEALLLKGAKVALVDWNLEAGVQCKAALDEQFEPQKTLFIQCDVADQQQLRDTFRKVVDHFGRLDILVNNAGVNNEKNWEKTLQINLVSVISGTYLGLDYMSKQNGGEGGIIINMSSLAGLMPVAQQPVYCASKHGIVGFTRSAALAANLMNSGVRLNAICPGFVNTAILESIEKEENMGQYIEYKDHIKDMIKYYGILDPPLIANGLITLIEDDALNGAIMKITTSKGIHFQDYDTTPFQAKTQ
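NADH formation kinetics: reaction with 30 uM PGE2 and 1 mM NAD+ (final), 20 nM enzyme, Tris-HCl pH 8 with Tween 20, after 15 min compound preincubation at room temperature. Fluorescence change, last versus first of five reads.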
PNC assembly inh = inhibitors of perinucleolar compartment assembly; PC3M PTB-GFP, PNC prevalence imaging, 16 h; active compounds read low; 140,000 tested, 3.1% active; activity change (PNC), negative = inhibition, % at 10 µM; AID 2417;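 active = readout at or below -70, meaning at least 70% loss of cells showing the perinucleolar compartment, a nuclear body marking cancer cells; inconclusive = readout between -30 and a set limit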;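 note: plate controls were DMSO wells for no effect and camptothecin positive control wells for full effect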
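Read-out is percentage of cells bearing a perinucleolar compartment, from automated 20x imaging of fixed, Hoechst-stained PC3M PTB-GFP cells. Cells were seeded 4 h, then exposed 16 h to compound (23 nl of library stock) in duplicate plates.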
* marks the source's active call; other numbers are inactive results; [ ] = another dose, or the depositor's remark. Unless noted, calls come from the whole dose curve; as a rule, active = well fitted curve in the direction sought with a large enough effect; inconclusive = small, poorly fitted or top-dose-only effect, or another doubt; inactive = no such curve, though single readings can be large; an effect the other way counts as inactive or inconclusive.

`c1cc2c(cc1[C@H]1OC[C@@H]3[C@H]1CO[C@H]3c1ccc3c(c1)OCO3)OCO2` gave HTT cytoprotect -8%[1.9 µM], RGS12 GoLoco inh -1%, ALDH1A1 inh -1% and HPGD inh -21%.
For CC(=O)OCC1=C(C(=O)O)N2C(=O)C(NC(=O)CCCC(N)C(=O)O)C2SC1 (centres undefined) the results were HTT cytoprotect -22%, RGS12 GoLoco inh -2%, ALDH1A1 inh 0% and HPGD inh -17%.
O=c1[nH]c(=O)n(CCC2=CCCCC2)c(O)c1C=NCc1cccnc1 was read as HTT cytoprotect -1%, RGS12 GoLoco inh -4%, HTT aggregate 2%, ALDH1A1 inh 25µM*, HPGD inh -14% and PNC assembly inh 59.
`CN1C(=O)C(=Cc2ccc(N3CCOCC3)c([N+](=O)[O-])c2)C(=O)N(C)C1=O` gave HTT cytoprotect -51%, RGS12 GoLoco inh -16%, HTT aggregate 15% and ALDH1A1 inh inconclusive.
For CCCCCCCCCCCCCCCC[n+]1ccccc1 the results were HTT cytoprotect -65%, RGS12 GoLoco inh 3%, HTT aggregate 16µM*, ALDH1A1 inh -4% and HPGD inh -5%.
For COc1ccc(N2C(=O)CC(N3CCC(n4c(=O)[nH]c5ccccc54)CC3)C2=O)cc1 (centres undefined) the results were HTT cytoprotect 8%[10 µM], RGS12 GoLoco inh 1%, HTT aggregate 7%, ALDH1A1 inh inconclusive, HPGD inh -12% and PNC assembly inh -11.
COc1ccc(CN2C(=O)NC(=O)/C(=C\c3ccco3)C2=O)cc1 was read as HTT cytoprotect 27%[10 µM], RGS12 GoLoco inh 126%, HTT aggregate 0% and ALDH1A1 inh inconclusive.
CCCCC/C=C\C/C=C\C/C=C\C/C=C\CCCC(=O)NCCCl was read as HTT cytoprotect -21%, RGS12 GoLoco inh 10%, ALDH1A1 inh inconclusive and HPGD inh inconclusive.
`CC1CCCN(CC(=O)c2ccc(Cl)c(Cl)c2)C1` (centres undefined) gave HTT cytoprotect 7%[10 µM], RGS12 GoLoco inh 0%, HTT aggregate 11% and ALDH1A1 inh 2µM*.
For COc1ccc(N2C(=O)NC(=O)/C(=C\c3ccc([N+](=O)[O-])s3)C2=O)cc1 the results were HTT cytoprotect -29%, RGS12 GoLoco inh 230%, HTT aggregate -13% and ALDH1A1 inh 40µM*.
Screening Cc1ccc(N/N=C/c2c(O)n(-c3ccccc3)c(=O)[nH]c2=O)cc1 returned HTT cytoprotect -33%, RGS12 GoLoco inh 13%, HTT aggregate -3% and ALDH1A1 inh 11µM*.
`Cc1c(N=Nc2c(O)[nH]c(=S)[nH]c2=O)c(=O)n(-c2ccccc2)n1C` gave HTT cytoprotect 8%[10 µM], RGS12 GoLoco inh 31%, HTT aggregate 9%, ALDH1A1 inh 22µM*, HPGD inh 28µM* and PNC assembly inh 87.
Screening O=[N+]([O-])c1ccc(N2CCNCC2)cc1N1CCCCCC1 returned HTT cytoprotect -4%, RGS12 GoLoco inh 8%, HTT aggregate 9% and ALDH1A1 inh 4.5µM*.
For NC(=O)CI the results were HTT cytoprotect -10%[1.9 µM], RGS12 GoLoco inh -82%, ALDH1A1 inh 28µM* and HPGD inh inconclusive.
Screening C[C@@](Br)(C(=O)O)[C@H](Br)C(=O)O returned HTT cytoprotect 2%[10 µM], RGS12 GoLoco inh 1%[14.2 µM], ALDH1A1 inh -2%[13.5 µM] and HPGD inh -3%.
Screening O=c1[nH]c(=S)[nH]c(O)c1N=Nc1ccc(SC(F)F)cc1 returned HTT cytoprotect -18%[10 µM], RGS12 GoLoco inh 16%, HTT aggregate -16%[9.22 µM] and ALDH1A1 inh 20µM*.
Screening O=C1NC(=O)N(Cc2ccc(F)cc2)C(=O)/C1=C\c1ccc(N2CCCC2)cc1 returned HTT cytoprotect -20%[10 µM], RGS12 GoLoco inh 67%, HTT aggregate -8%[9.22 µM] and ALDH1A1 inh 0.25µM*.
Screening COc1cc2c(cc1OC)[C@@]13CCN4C=C5CCO[C@H]6CC(=O)N2[C@@H]1[C@@H]6[C@H]5C[C@H]43 returned HTT cytoprotect -3%[10 µM].
For c1csc(CN2CC[C@@]3(CCCNC3)C2)n1 the results were HTT cytoprotect inconclusive, RGS12 GoLoco inh -2%, ALDH1A1 inh 22µM* and HPGD inh -13%.
For C=C(CO)CC1CC(O)[C@]2(C)OC3CC4OC5C[C@]6(C)O[C@]7(C)CCC8OC9C[C@]%10(C)OC%11C(C)=CC(=O)OC%11CC%10OC9C[C@@H](C)C8OC7CC6O[C@]5(C)C/C=C\C4OC3CC2O1 (some centres undefined) the results were HTT cytoprotect 33%[10 µM], RGS12 GoLoco inh 2%, HTT aggregate -9%[9.22 µM] and ALDH1A1 inh 1.4µM*.
For O=C(O)CN1CCN(CC(=O)O)CC(=O)[O][Hg][O]C(=O)C1 the results were HTT cytoprotect -45%[10 µM], RGS12 GoLoco inh 0.45µM*, ALDH1A1 inh 1.6µM* and HPGD inh 0.04µM*.
For S=C=NCc1ccccc1 the results were HTT cytoprotect -20%, RGS12 GoLoco inh -17%, ALDH1A1 inh 2.8µM* and HPGD inh inconclusive.
CCOc1c(Cl)cc(CNCCc2c[nH]c3ccccc23)cc1OC was read as HTT cytoprotect -4%[10 µM], RGS12 GoLoco inh 11%, HTT aggregate 13%[9.22 µM] and ALDH1A1 inh 3.5µM*.
For CCCCCCCCCCCCOCCOCCOCCOCCOCCOCCOCCOCCOCCO the results were HTT cytoprotect -78% and HTT aggregate inconclusive.
For NC(=O)c1ncn([C@H]2O[C@@H](CO)[C@@H](O)[C@@H]2O)n1 the results were HTT cytoprotect inconclusive, RGS12 GoLoco inh 5%[21.6 µM], ALDH1A1 inh -5%[20.9 µM] and HPGD inh -4%.
For CCCc1cc2c(n1Cc1ccco1)C(C)C1CN(C(=O)c3ccccc3)C(C)(C(=O)OC)C21 (centres undefined) the results were HTT cytoprotect -2%, RGS12 GoLoco inh 56%, ALDH1A1 inh inconclusive and HPGD inh inconclusive.
Screening CCOP(=O)(OCC)C(c1ccccc1)N(C)C=O (centres undefined) returned HTT cytoprotect -23%, HTT aggregate -12%, ALDH1A1 inh 18µM* and PNC assembly inh 3.
Cc1ccc(S(=O)(=O)NCCC(=O)Nc2ccc(Cl)cc2C(=O)c2ccccc2)cc1 was read as HTT cytoprotect -11%[10 µM], RGS12 GoLoco inh -9%, HTT aggregate 19%, ALDH1A1 inh inconclusive, HPGD inh -10% and PNC assembly inh 52.
Screening C[C@@H]1CC[C@@H]2N(C1)C[C@H]1[C@@](O)([C@H](O)C[C@]3(O)[C@H]4CC[C@H]5[C@]6(O)O[C@]4(C[C@]13O)[C@@]5(C)CC[C@@H]6O)[C@@]2(C)O returned HTT cytoprotect -22%[10 µM], RGS12 GoLoco inh -8%[14.2 µM], ALDH1A1 inh 13%[13.5 µM] and HPGD inh -7%.
`CC[n+]1c(/C=C/N(C)c2ccccc2)sc2ccc(Cl)cc21` gave HTT cytoprotect -84%, RGS12 GoLoco inh 214%, HTT aggregate 13µM*, ALDH1A1 inh 16µM*, HPGD inh -23% and PNC assembly inh 6.
